Assay results reported in the supplement of paper PMC6555819.

How the values were obtained:
Assay in all cases: PBM binding z-score (relative to random genomic background probes); higher = stronger binding; sequences stand for … in GC…GCGATTGACAGCGTAGAATGAAGG
[1] = test system: PPARg:RXRa DBDmut IVT, anti-RXR (DBD mutation: RXRa K156A/R161A, NR concentration 270 nM, RXRa partner concentration 90 nM)
How it was run: (§1)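 On custom Agilent 4×180K arrays, double-stranded probes with 34-nt variable regions carried direct-repeat seeds, single-nucleotide variants, half-site ablations or random human genomic background. Ligand-free nuclear receptor dimers were applied for 1 h, and binding was read with antibodies against each partner (one per run). Binding z-scores come from regression-normalized fluorescence, with the random background probes as reference.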

[2] = test system: PPARg:RXRa IVT, anti-PPARg (NR concentration 270 nM, RXRa partner concentration 90 nM)
How it was run: as §1

[3] = test system: PPARg DBDmut:RXRa IVT, anti-PPARg (DBD mutation: PPARg1 K132A/R137A, NR concentration 270 nM, RXRa partner concentration 90 nM)
How it was run: as §1

[4] = test system: PPARg DBDmut IVT, anti-PPARg (DBD mutation: PPARg1 K132A/R137A, NR concentration 270 nM)
How it was run: as §1

[5] = test system: PPARg homodimer (NR concentration 180 nM)
How it was run: as §1

[6] = test system: PXR:RXRa (NR concentration 270 nM, RXRa partner concentration 90 nM)
How it was run: as §1

[7] = test system: PXR homodimer (NR concentration 270 nM)
How it was run: as §1

[8] = test system: RARa:RXR (NR concentration 270 nM, RXRa partner concentration 90 nM)
How it was run: as §1

[9] = test system: RARa homodimer (NR concentration 270 nM)
How it was run: as §1

[10] = test system: RARb:RXRa (NR concentration 270 nM, RXRa partner concentration 90 nM)
How it was run: as §1

[11] = test system: RARb homodimer (NR concentration 270 nM)
How it was run: as §1

[12] = test system: RARg:RXRa (NR concentration 270 nM, RXRa partner concentration 90 nM)
How it was run: as §1

[13] = test system: RARg homodimer (NR concentration 270 nM)
How it was run: as §1

[14] = test system: RXRa DBDmut IVT, anti-RXR (DBD mutation: RXRa K156A/R161A, NR concentration 90 nM)
How it was run: as §1

[15] = test system: RXRa homodimer (NR concentration 180 nM)
How it was run: as §1

[16] = test system: THRa:RXRa (NR concentration 90 nM, RXRa partner concentration 90 nM)
How it was run: as §1

[17] = test system: THRa homodimer (NR concentration 90 nM)
How it was run: as §1

[18] = test system: VDR:RXRa (NR concentration 270 nM, RXRa partner concentration 90 nM)
How it was run: as §1

[19] = test system: VDR homodimer (NR concentration 270 nM)
How it was run: as §1

Sequence	PBM binding z-score [1]	PBM binding z-score [2]	PBM binding z-score [3]	PBM binding z-score [4]	PBM binding z-score [5]	PBM binding z-score [6]	PBM binding z-score [7]	PBM binding z-score [8]	PBM binding z-score [9]	PBM binding z-score [10]	PBM binding z-score [11]	PBM binding z-score [12]	PBM binding z-score [13]	PBM binding z-score [14]	PBM binding z-score [15]	PBM binding z-score [16]	PBM binding z-score [17]	PBM binding z-score [18]	PBM binding z-score [19]
AGTCAAAGTTCATCTAGGTAATGTAAGATATGCT	1.01	3.31	1.3	1.47	2.6	5.28	6.34	3.72	1.8	4.94	3.87	5.56	6.17	4.52	4.6	2.92	0.21	5.13	5.21
TCTGGTAGATCAAAGGTTAAGAAAGCCGAAGCCT	1.47	2.16	-0.482	0.322	0.978	1.97	0.168	2.79	0.25	1.91	1.4	1.89	0.73	0.747	3.05	1.33	-0.327	1.48	0.151
TCATATAGTTAATACAGGTGAAAGTCGGCATCTA	2.82	1.74	1.53	1.48	1.32	1.05	0.721	1.59	2.34	0.914	0.692	0.857	0.789	2.12	1.2	1.02	0.515	1.26	0.657
CCTACTGGGCCACGAAAGGTCATAGATTCAGTGA	5.75	6.04	0.35	1.08	3.16	4.97	0.915	5.39	0.471	4.03	4.58	4.73	4.53	-0.0363	4.95	3.84	0.901	3.89	1.31
ATATGTAGGTTAAGGGTCATTCAGGTTGGTTCGC	7.43	7.64	1.5	1.61	4	5.48	2.98	5.87	2.71	3.79	4.16	4.91	3.76	2.37	6.65	3.68	2.05	5.83	4.42
CTTCCAAGGTCAATGCTAGGTCAGTGAAAGCATT	3.33	4.08	1	0.112	4.08	4.64	1.63	6.06	0.988	5.2	4.79	7.32	6.93	3.55	5.39	4.33	3.09	4.72	2.95
TCTCGGCGGACACGAAAGGTCAGAGCTCGACATC	1.12	0.541	-0.347	-0.845	1.83	3.15	-0.247	3.71	0.345	3.56	4.12	4.12	4.06	0.462	3.66	2.55	0.2	2.19	0.543
CAAACTAGGGCAAAGGTCAAAGTCGAGCCAACCA	7.98	8.53	3.73	2.63	4.12	5.98	1.29	7.53	1.54	5.15	4.68	7.57	6.04	2.02	8.18	3.87	0.591	5.41	2.25
AGTCAATGTTCACTAGGTAACGTAAGATTCAGCT	1.92	2.92	1.08	0.776	0.288	-0.0899	-0.202	-0.181	-0.0197	0.143	0.00708	0.177	0.455	0.313	0.0273	0.29	0.282	-0.0351	-0.164
CCTACTGGGCCATTCAGAGGTCTTTGATCATATG	4.08	3.47	-0.147	-0.677	0.234	-0.375	0.0887	-0.471	-0.345	0.306	0.406	0.221	0.17	-0.165	-0.258	0.0585	-0.237	-0.301	-0.313
CCTTACTGGTCACTGACAGGTTATAGCATTTGGA	1.41	0.777	0.395	0.913	1.46	0.611	0.48	0.74	1.52	1.72	1.55	1.76	1.32	0.856	0.874	0.492	0.796	0.592	0.63
GCATATAAGTAATACAAGGTGAAAGTCCGATTGT	0.462	0.546	0.743	0.728	0.405	0.436	0.309	1.13	0.698	0.452	0.816	0.308	0.389	0.717	0.568	2.96	0.985	0.0691	-0.188
ATATGTACGTTACATCCGGGTCATTCAGGCTATG	1.16	1.97	2.06	2.28	1.34	3.1	3.05	3.04	0.866	1.56	2.41	1.61	1.24	1.2	2.07	3.14	2.93	3.54	2.95
CCAGACAGGTGAAAGGTAAGTCAGTCTGGTACGC	2.21	2.43	-0.386	-0.609	0.848	0.517	-0.131	1.06	0.44	1.14	0.843	1.2	0.478	0.066	1.68	0.828	0.0448	0.522	0.0335
CCTAGTTGGTCAATGTCACACACGCTATAGGTAC	1.5	1.6	1.25	1.28	1.57	0.71	0.574	0.851	1.91	1.4	1.52	1.07	1.59	1.04	0.701	0.639	0.635	0.974	0.802
